Screening data as filed in PubChem BioAssay.
The sample as a whole holds a higher share of hits than the screen did.
Tg IFNy HTS – blocks Toxoplasma gondii growth in the presence of IFN-gamma | hit rate 3.8% among 69,000 | Toxoplasma gondii growth in IFN-gamma-treated host cells; hits give low values | activity change, negative = inhibition, % (no concentration beside the values); in the data active = activity change below about -70%, passing the limit was not always enough;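 note: host cells are HeLa cells infected with Toxoplasma gondii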
Of the large screens only hits and unclear results are named; the others gave an inactive call; ! = repeats disagree.

COc1ccc(-c2nc(Cc3noc(-c4ccccn4)n3)c(C)o2)cc1	none
CCC(C)NC(=O)c1nc(Nc2cccc(C)c2)c2ccccc2n1 (centres undefined)	none
COc1ccc(-c2ccccc2OC(C)C(N)=O)cn1 (centres undefined)	none
CN(C(=O)c1ncn2c1CN(CC1CC1)S(=O)(=O)c1ccccc1-2)c1ccccc1	Tg IFNy HTS -105.2
Cc1nc(-c2cccc(F)c2)sc1CCNC(=O)C(=O)Nc1cccc(Cl)c1C	none
O=C(N1CCCC1)N1CCC2(CC1)CN(Cc1cccnc1)CC21CCNC1=O (centres undefined)	none
Cc1cccc(COC2COC3(CCN(Cc4ccoc4)CC3)C2)n1 (centres undefined)	none
O=C(C1CCOC1)N1CC2CC(CN(Cc3ccco3)C2)C1 (centres undefined)	none
CCn1nc(C(=O)N2CCN(c3ccccc3)CC2)c2c1CCN(C(=O)C(C)Oc1ccccc1)C2 (centres undefined)	none
COc1cc([C@@H]2c3cc4c(cc3C(O[C@@H]3O[C@@H]5CO[C@@H](c6cccs6)OC5[C@H](O)[C@H]3O)C3COC(=O)[C@@H]32)OCO4)cc(OC)c1O (some centres undefined)	Tg IFNy HTS -80
Cc1cnn(Cc2nc(-c3ccc(NC(=O)c4ccc(F)cc4F)cc3)oc2C)c1	none
CN1C(=O)N(C)C2C1NC(=O)N2CC(=O)Nc1ccc(N2CCCCC2)c(F)c1 (centres undefined)	none
CN1CCN(c2cc(C(=O)Nc3ccc(OCc4ccccc4F)cc3)ccn2)CC1	Tg IFNy HTS -76.1
CCN(CC)CCNC(=O)c1cc(NC(C)=O)ccc1Cl	none
CCN1C(=O)CCc2cc(NC(=O)Cc3ccccc3Cl)ccc21	none
OC(CCCc1ccccc1)(c1ccc(Cl)cc1)c1ccc(Cl)cc1	Tg IFNy HTS -80
COC1CCCC(C(=O)N2CCC3(CC2)C(=O)Nc2ccc(-c4cccc(F)c4)cc23)C1 (centres undefined)	none
Cc1c(-c2cc(C(=O)NC(c3ccc(F)cc3)c3nccn3C)on2)cnn1C (centres undefined)	none
Cc1ccc(CNC(=O)Cn2ncc3c(N4CCN(c5ccccn5)CC4)ncnc32)cc1C	none
COc1ccc(CNC(=O)Cn2ncc3c(N4CCN(c5ccccc5)CC4)ncnc32)cc1	Tg IFNy HTS -102
Cc1cccnc1CN1CCN(CCSc2ccccc2)CC1	none
CCCc1cc(=O)oc2cc(OS(=O)(=O)c3ccc(Cl)cc3)ccc12	none
CC(=O)[C@H]1CC[C@H]2[C@@H]3CC=C4C[C@@H](O)CC[C@]4(C)[C@H]3CC[C@]12C	Tg IFNy HTS -74
O=C(Cn1ncc2c(N3CCCC3)ncnc21)NCc1ccncc1	none
CCCc1cnc(N2CCN(C(=O)c3c(-c4ccccc4)noc3C)CC2)nc1	Tg IFNy HTS -82
CC1(C)Cc2nc3sc4c(Cl)ncnc4c3cc2CS1	none
C=C(C)[C@@H]1CC=C(CN2CCC3(CC2)C(=O)N(C2Cc4ccccc4C2)C(=O)N3CCOC)CC1	none
Cn1nnc2c1C(COCc1ccccn1)CN(Cc1cccs1)C2 (centres undefined)	none
COc1ccc(CN2C(=O)N(C)C3(CCN(Cc4nc(-c5ccccc5)cs4)CC3)C2=O)cc1	none
CCCCC(=O)Nc1cccc(C(=O)N(C)Cc2ccncn2)c1	none
CCCn1ncc(NC(=O)c2cccc(CN3CC=CCC3)c2)n1	none
Cc1nn(Cc2nc(-c3ccc(NC(=O)c4cc(F)cc(F)c4)cc3)oc2C)c(C)c1C	none
Cc1ccc(C)c(NC(=O)Cn2cnc3cc(C)c(C)cc32)c1	none
O=C(Cn1ncc2c(N3CCCC3)ncnc21)Nc1ccc(F)cc1F	none
COc1ccc(N2CCN(C(=O)CCC3Nc4c5ccccc5nc(=S)n4C3=O)CC2)cc1 (centres undefined)	none
Nc1ccc2ncnc(NCCc3ccc(Oc4ccccc4)cc3)c2c1	Tg IFNy HTS -71
Cc1ccc(-c2cc(C(=O)NCC3(c4cccc(F)c4)CCOCC3)no2)cc1	none
CC(CN(C)C(=O)c1cnc(-c2ccccc2)nc1)N1CCOCC1 (centres undefined)	none
COc1ccccc1CC(C)NC(=O)c1ccnn1C(C)C (centres undefined)	none
CCOC(=O)C1CCN(S(=O)(=O)c2cc(-c3nc(C(C)(C)C)cs3)cs2)CC1	none
CNC(=O)[C@@H]1C[C@@H](N)CN1C(=O)C1(C(F)(F)F)CC1	none
Cc1c(C(=O)NCCCN2C(C)CCCC2C)oc2ccc3c(c12)C(O)CC1(CCCCC1)O3 (centres undefined)	none
COc1ccc(C2c3c(n[nH]c3C)CC(C)(O)C2C(C)=O)cc1OC (centres undefined)	none
Cc1cccc(-c2nc(Cn3nnc(C(=O)NCc4cccc(Br)c4)c3C)c(C)o2)c1	Tg IFNy HTS -98
CCN(CC)C(=O)c1cc(=O)n(CC(=O)Nc2c(C)cc(C)cc2C)c2ccccc12	none
Cc1cccc(CN(Cc2ccccc2)C(=O)c2ccc3nc(C(F)(F)F)[nH]c3c2)n1	none
CC(=O)Nc1ccc(OC(=O)c2ccccc2O)cc1	none
CO[C@@H]1CN(C)C(=O)c2cc(NC(=O)c3nc4ccccc4s3)ccc2OC[C@H](C)NC[C@H]1C	Tg IFNy HTS -92
Cc1ccsc1CN1C[C@H]2COC[C@@]2(CN2CCOCC2)C1	none
O=C1C[C@H]2[C@@H](CCN2Cc2ccco2)N1c1ccsc1	none
CCc1cnc(N2[C@H](C#N)[C@@H](c3ccc(C#Cc4ccccc4F)cc3)[C@H]2CO)s1	Tg IFNy HTS -75
C=CCN(Cc1cccc(OC)c1)C(=O)c1ccc2[nH]ccc2c1	none
COc1cccc(-c2nc(-c3noc4ccc(C(=O)N5CCCO5)cc34)co2)c1	none
COc1ccc(C(=O)Nc2ccc(-c3nc(Cn4nc(C)c(C)c4C)c(C)o3)cc2)cc1	Tg IFNy HTS -92.7
COc1ccc2ccccc2c1CN1CCCC(CNC(C)=O)C1 (centres undefined)	none
CC(C)NC(=O)C1CCC2(CCN(c3nncs3)CC2)CO1 (centres undefined)	none
Cc1nnn2c1COCC(CNCC(C)C)C2 (centres undefined)	none
CC(C)CN1C(=O)CCC12CCC(NC(=O)c1cnccn1)CC2 (centres undefined)	none
CCOCC1CN(C(=O)c2ccoc2)Cc2ncn(CC3CC3)c21 (centres undefined)	none
C[C@@H]1CCCCO[C@H](CN(C)S(=O)(=O)c2ccc(Cl)cc2)[C@H](C)CN([C@@H](C)CO)C(=O)c2cc(NC(=O)Nc3ccc(C(F)(F)F)cc3)ccc2O1	none
O=C(Cn1ncc2c(N3CCOCC3)ncnc21)NCc1ccc(F)cc1F	none
CC(C(=O)N1CCC(C(O)(c2ccccc2)c2ccccc2)CC1)n1ccnc1 (centres undefined)	none
COc1ccc(NC(=O)c2ccc3nnc(C4CN(C(C)=O)CCN4C(C)C)n3c2)cc1 (centres undefined)	none
COc1ccc(CN(CCN(C)C)c2ccccn2)cc1	none
CCC(C(=O)Nc1ccc2c(c1)CCC(=O)N2CCOC)c1ccccc1 (centres undefined)	none
Nc1cccc2nc3ccccc3cc12	Tg IFNy HTS -99
CCC(CC)C(=O)N1CCCc2c(cnn2-c2ccc(OC)cc2)C1	Tg IFNy HTS -97
O=C(NC1CCCCCCC1)C1CC(=O)N(CCc2c[nH]c3ccc(Cl)cc23)C1 (centres undefined)	Tg IFNy HTS -92
Cc1ccc(-c2coc(-c3ccc(NC(=O)Nc4ccc(F)cc4F)cc3)n2)cc1	none
Cc1n[nH]c(C)c1S(=O)(=O)NCc1ccc(S(=O)(=O)N2CCCC2)cc1	none
CC1=C(C(=O)N(C)CCCc2cnn(C)c2)C(c2cccnc2)NC(=O)N1 (centres undefined)	none
O=C(O)CSc1nc(Nc2ccccc2)nc(N2CCOCC2)n1	none
CCc1cccc(C)c1NC(=O)Cn1ncc2c(N3CCN(c4ccccn4)CC3)ncnc21	none
COc1ccc(NC(=O)c2c(O)c3cccnc3n(-c3cccc(F)c3)c2=O)cc1	none
C[C@@H]1CN([C@H](C)CO)C(=O)CCCn2nncc2CO[C@H]1CN(C)C(=O)c1ccc(N2CCN(C)CC2)cc1	none
O=C(CN1C(=O)CCc2cc(Br)ccc21)Nc1nccs1	none
Cc1cc(C(=O)Nc2ccc3c(c2)C(=O)N(C)[C@H]2CC[C@H](CC(=O)NCc4ccc(-c5ccccc5)cc4)O[C@H]2CO3)no1	none
O=C1CCC2(CCCO2)CCN1Cc1noc(-c2ccccc2)n1 (centres undefined)	none
COc1cccc(-n2c(=O)c(C(=O)Nc3cccc(C)c3C)c(O)c3cccnc32)c1	none
COC1CC2(CCN(CC(=O)O)CC2)c2ccc(C)cc21 (centres undefined)	none
CCOC(=O)c1ccc(NC(=O)C2CCN(S(=O)(=O)c3ccc4[nH]c(=O)ccc4c3)CC2)cc1	none
